# Test results reported in PMC11062922 (Nature Chemical Biology, 2023).
# Like-named read-outs stand apart in the source and are kept apart here.
# What was measured:
# [1] = system: STK4; settings: read-out: apparent Kd, n = 1
# [2] = system: SYK; settings: read-out: apparent Kd, n = 1
# [3] = compound concentrations:100 nM and 1000 nM (sheet 'Lestaurtinib' of Supplementary Table 1),run:Lestaurtinib_02482_R1,Plate:MR011
# [4] = compound concentrations:100 nM and 1000 nM (sheet 'Lestaurtinib' of Supplementary Table 1),run:Lestaurtinib_02482_R2,Plate:MR011
# [5] = compound concentrations:100 nM and 1000 nM (sheet 'Lestaurtinib' of Supplementary Table 1),run:Lestaurtinib_02482_R3,Plate:MR011
# [6] = compound concentrations:100 nM and 1000 nM (sheet 'Lestaurtinib' of Supplementary Table 1),run:Lestaurtinib_02487_R1,Plate:MR012
# [7] = compound concentrations:100 nM and 1000 nM (sheet 'Lestaurtinib' of Supplementary Table 1),run:Lestaurtinib_02496_R1,Plate:MR013
# [8] = compound concentrations:100 nM and 1000 nM (sheet 'Lestaurtinib' of Supplementary Table 1),run:Lestaurtinib_02566_R3,Plate:MR014
# [9] = compound concentrations:100 nM and 1000 nM (sheet 'Lestaurtinib' of Supplementary Table 1),run:Lestaurtinib_02577_R3,Plate:MR016
# [10] = compound concentrations:100 nM and 1000 nM (sheet 'Lestaurtinib' of Supplementary Table 1),run:Lestaurtinib_02584_R1,Plate:MR017
# [11] = compound concentrations:100 nM and 1000 nM (sheet 'Lestaurtinib' of Supplementary Table 1),run:Lestaurtinib_02584_R3,Plate:MR017
# [12] = compound concentrations:100 nM and 1000 nM (sheet 'Lestaurtinib' of Supplementary Table 1),run:Lestaurtinib_02601_R1,Plate:MR018
# [13] = compound concentrations:100 nM and 1000 nM (sheet 'Lestaurtinib' of Supplementary Table 1),run:Lestaurtinib_02601_R2,Plate:MR018
# [14] = compound concentrations:100 nM and 1000 nM (sheet 'Lestaurtinib' of Supplementary Table 1),run:Lestaurtinib_02601_R3,Plate:MR018
# [15] = compound concentrations:100 nM and 1000 nM (sheet 'Lestaurtinib' of Supplementary Table 1),run:Lestaurtinib_02606_R1,Plate:MR019
# [16] = compound concentrations:100 nM and 1000 nM (sheet 'Lestaurtinib' of Supplementary Table 1),run:Lestaurtinib_02606_R2,Plate:MR019
# [17] = compound concentrations:100 nM and 1000 nM (sheet 'Lestaurtinib' of Supplementary Table 1),run:Lestaurtinib_02624_R1,Plate:MR020
# [18] = compound concentrations:100 nM and 1000 nM (sheet 'Lestaurtinib' of Supplementary Table 1),run:Lestaurtinib_02741_R2,Plate:MR023
substance,measurement,setting,value
Lestaurtinib,potency estimated from few doses,[1]; [3],34.5 nM
same,potency estimated from few doses,[1]; [4],42.5 nM
same,potency estimated from few doses,[1]; [5],38.1 nM
same,potency estimated from few doses,[1]; [6],33 nM
same,potency estimated from few doses,"[1]; compound concentrations:100 nM and 1000 nM (sheet 'Lestaurtinib' of Supplementary Table 1),run:Lestaurtinib_02487_R3,Plate:MR012",48 nM
same,potency estimated from few doses,[1]; [7],39.4 nM
same,potency estimated from few doses,"[1]; compound concentrations:100 nM and 1000 nM (sheet 'Lestaurtinib' of Supplementary Table 1),run:Lestaurtinib_02496_R3,Plate:MR013",36.6 nM
same,potency estimated from few doses,"[1]; compound concentrations:100 nM and 1000 nM (sheet 'Lestaurtinib' of Supplementary Table 1),run:Lestaurtinib_02566_R2,Plate:MR014",53.6 nM
same,potency estimated from few doses,[1]; [8],36.8 nM
same,potency estimated from few doses,"[1]; compound concentrations:100 nM and 1000 nM (sheet 'Lestaurtinib' of Supplementary Table 1),run:Lestaurtinib_02572_R2,Plate:MR015",38.4 nM
same,potency estimated from few doses,"[1]; compound concentrations:100 nM and 1000 nM (sheet 'Lestaurtinib' of Supplementary Table 1),run:Lestaurtinib_02572_R3,Plate:MR015",51.5 nM
same,potency estimated from few doses,[1]; [9],26.1 nM
same,potency estimated from few doses,[1]; [10],32.3 nM
same,potency estimated from few doses,"[1]; compound concentrations:100 nM and 1000 nM (sheet 'Lestaurtinib' of Supplementary Table 1),run:Lestaurtinib_02584_R2,Plate:MR017",37.7 nM
same,potency estimated from few doses,[1]; [11],39.7 nM
same,potency estimated from few doses,[1]; [12],47.3 nM
same,potency estimated from few doses,[1]; [13],41.1 nM
same,potency estimated from few doses,[1]; [14],51.2 nM
same,potency estimated from few doses,[1]; [15],38.6 nM
same,potency estimated from few doses,[1]; [16],55.6 nM
same,potency estimated from few doses,[1]; [17],48.3 nM
same,potency estimated from few doses,"[1]; compound concentrations:100 nM and 1000 nM (sheet 'Lestaurtinib' of Supplementary Table 1),run:Lestaurtinib_02724_R1,Plate:MR021",52.4 nM
same,potency estimated from few doses,"[1]; compound concentrations:100 nM and 1000 nM (sheet 'Lestaurtinib' of Supplementary Table 1),run:Lestaurtinib_02724_R2,Plate:MR021",41.4 nM
same,potency estimated from few doses,"[1]; compound concentrations:100 nM and 1000 nM (sheet 'Lestaurtinib' of Supplementary Table 1),run:Lestaurtinib_02724_R3,Plate:MR021",39.8 nM
same,potency estimated from few doses,[1]; [18],36.2 nM
same,potency estimated from few doses,"[1]; compound concentrations:100 nM and 1000 nM (sheet 'Lestaurtinib' of Supplementary Table 1),run:Lestaurtinib_02748_R2,Plate:MR024",31.7 nM
same,potency estimated from few doses,"[1]; compound concentrations:100 nM and 1000 nM (sheet 'Lestaurtinib' of Supplementary Table 1),run:Lestaurtinib_02748_R3,Plate:MR024",40.9 nM
same,potency estimated from few doses,"[1]; compound concentrations:100 nM and 1000 nM (sheet 'Lestaurtinib' of Supplementary Table 1),run:Lestaurtinib_02752_R1,Plate:MR025",51.5 nM
same,potency estimated from few doses,"[1]; compound concentrations:100 nM and 1000 nM (sheet 'Lestaurtinib' of Supplementary Table 1),run:Lestaurtinib_02752_R2,Plate:MR025",36.2 nM
same,potency estimated from few doses,"[1]; compound concentrations:100 nM and 1000 nM (sheet 'Lestaurtinib' of Supplementary Table 1),run:Lestaurtinib_02752_R3,Plate:MR025",35.9 nM
same,potency estimated from few doses,"[1]; compound concentrations:100 nM and 1000 nM (sheet 'Lestaurtinib' of Supplementary Table 1),run:Lestaurtinib_02766_R2,Plate:MR027",45.4 nM
same,potency estimated from few doses,"[1]; compound concentrations:100 nM and 1000 nM (sheet 'Lestaurtinib' of Supplementary Table 1),run:Lestaurtinib_02768_R1,Plate:MR028",43.2 nM
same,potency estimated from few doses,"[1]; compound concentrations:100 nM and 1000 nM (sheet 'Lestaurtinib' of Supplementary Table 1),run:Lestaurtinib_02795_R2,Plate:MR022",29.7 nM
same,potency estimated from few doses,"[1]; compound concentrations:100 nM and 1000 nM (sheet 'Lestaurtinib' of Supplementary Table 1),run:Lestaurtinib_02802_R1,Plate:MR029",34.7 nM
same,potency estimated from few doses,"[1]; compound concentrations:100 nM and 1000 nM (sheet 'Lestaurtinib' of Supplementary Table 1),run:Lestaurtinib_02896_R1,Plate:MR030",35.8 nM
same,potency estimated from few doses,"[1]; compound concentrations:100 nM and 1000 nM (sheet 'Lestaurtinib' of Supplementary Table 1),run:Lestaurtinib_03172_R1,Plate:MR031",30.6 nM
same,potency estimated from few doses,"[1]; compound concentrations:100 nM and 1000 nM (sheet 'Lestaurtinib' of Supplementary Table 1),run:Lestaurtinib_03172_R2,Plate:MR031",38.8 nM
same,potency estimated from few doses,"[1]; compound concentrations:100 nM and 1000 nM (sheet 'Lestaurtinib' of Supplementary Table 1),run:Lestaurtinib_03172_R3,Plate:MR031",35.2 nM
same,potency estimated from few doses,"[1]; compound concentrations:100 nM and 1000 nM (sheet 'Lestaurtinib' of Supplementary Table 1),run:Lestaurtinib_03252_R2,Plate:MR032",45.6 nM
same,potency estimated from few doses,"[1]; compound concentrations:100 nM and 1000 nM (sheet 'Lestaurtinib' of Supplementary Table 1),run:Lestaurtinib_03260_R1,Plate:MR033",38.2 nM
same,potency estimated from few doses,"[1]; compound concentrations:100 nM and 1000 nM (sheet 'Lestaurtinib' of Supplementary Table 1),run:Lestaurtinib_03260_R2,Plate:MR033",47.5 nM
same,potency estimated from few doses,"[2]; compound concentrations:100 nM and 1000 nM (sheet 'Lestaurtinib' of Supplementary Table 1),run:Lestaurtinib_02339_R1,Plate:MR001",511 nM
same,potency estimated from few doses,"[2]; compound concentrations:100 nM and 1000 nM (sheet 'Lestaurtinib' of Supplementary Table 1),run:Lestaurtinib_02364_R1,Plate:MR002",481 nM
same,potency estimated from few doses,"[2]; compound concentrations:100 nM and 1000 nM (sheet 'Lestaurtinib' of Supplementary Table 1),run:Lestaurtinib_02364_R3,Plate:MR002",486 nM
same,potency estimated from few doses,"[2]; compound concentrations:100 nM and 1000 nM (sheet 'Lestaurtinib' of Supplementary Table 1),run:Lestaurtinib_02367_R1,Plate:MR003",140 nM
same,potency estimated from few doses,"[2]; compound concentrations:100 nM and 1000 nM (sheet 'Lestaurtinib' of Supplementary Table 1),run:Lestaurtinib_02381_R1,Plate:MR004",206 nM
same,potency estimated from few doses,"[2]; compound concentrations:100 nM and 1000 nM (sheet 'Lestaurtinib' of Supplementary Table 1),run:Lestaurtinib_02381_R2,Plate:MR004",170 nM
same,potency estimated from few doses,"[2]; compound concentrations:100 nM and 1000 nM (sheet 'Lestaurtinib' of Supplementary Table 1),run:Lestaurtinib_02381_R3,Plate:MR004",440 nM
same,potency estimated from few doses,"[2]; compound concentrations:100 nM and 1000 nM (sheet 'Lestaurtinib' of Supplementary Table 1),run:Lestaurtinib_02407_R1,Plate:MR005",189 nM
same,potency estimated from few doses,"[2]; compound concentrations:100 nM and 1000 nM (sheet 'Lestaurtinib' of Supplementary Table 1),run:Lestaurtinib_02407_R2,Plate:MR005",134 nM
same,potency estimated from few doses,"[2]; compound concentrations:100 nM and 1000 nM (sheet 'Lestaurtinib' of Supplementary Table 1),run:Lestaurtinib_02407_R3,Plate:MR005",157 nM
same,potency estimated from few doses,"[2]; compound concentrations:100 nM and 1000 nM (sheet 'Lestaurtinib' of Supplementary Table 1),run:Lestaurtinib_02422_R2,Plate:MR006",507 nM
same,potency estimated from few doses,"[2]; compound concentrations:100 nM and 1000 nM (sheet 'Lestaurtinib' of Supplementary Table 1),run:Lestaurtinib_02422_R3,Plate:MR006",218 nM
same,potency estimated from few doses,"[2]; compound concentrations:100 nM and 1000 nM (sheet 'Lestaurtinib' of Supplementary Table 1),run:Lestaurtinib_02437_R2,Plate:MR007",500 nM
same,potency estimated from few doses,"[2]; compound concentrations:100 nM and 1000 nM (sheet 'Lestaurtinib' of Supplementary Table 1),run:Lestaurtinib_02438_R2,Plate:MR008",161 nM
same,potency estimated from few doses,"[2]; compound concentrations:100 nM and 1000 nM (sheet 'Lestaurtinib' of Supplementary Table 1),run:Lestaurtinib_02443_R1,Plate:MR009",437 nM
same,potency estimated from few doses,"[2]; compound concentrations:100 nM and 1000 nM (sheet 'Lestaurtinib' of Supplementary Table 1),run:Lestaurtinib_02473_R1,Plate:MR010",478 nM
same,potency estimated from few doses,"[2]; compound concentrations:100 nM and 1000 nM (sheet 'Lestaurtinib' of Supplementary Table 1),run:Lestaurtinib_02473_R2,Plate:MR010",446 nM
same,potency estimated from few doses,"[2]; compound concentrations:100 nM and 1000 nM (sheet 'Lestaurtinib' of Supplementary Table 1),run:Lestaurtinib_02473_R3,Plate:MR010",416 nM
same,potency estimated from few doses,[2]; [3],523 nM
same,potency estimated from few doses,[2]; [4],462 nM
same,potency estimated from few doses,[2]; [5],432 nM
same,potency estimated from few doses,[2]; [6],598 nM
same,potency estimated from few doses,"[2]; compound concentrations:100 nM and 1000 nM (sheet 'Lestaurtinib' of Supplementary Table 1),run:Lestaurtinib_02487_R2,Plate:MR012",495 nM
same,potency estimated from few doses,[2]; [7],515 nM
same,potency estimated from few doses,"[2]; compound concentrations:100 nM and 1000 nM (sheet 'Lestaurtinib' of Supplementary Table 1),run:Lestaurtinib_02496_R2,Plate:MR013",579 nM
same,potency estimated from few doses,"[2]; compound concentrations:100 nM and 1000 nM (sheet 'Lestaurtinib' of Supplementary Table 1),run:Lestaurtinib_02566_R1,Plate:MR014",297 nM
same,potency estimated from few doses,[2]; [8],134 nM
same,potency estimated from few doses,"[2]; compound concentrations:100 nM and 1000 nM (sheet 'Lestaurtinib' of Supplementary Table 1),run:Lestaurtinib_02577_R1,Plate:MR016",260 nM
same,potency estimated from few doses,[2]; [9],149 nM
same,potency estimated from few doses,[2]; [10],473 nM
same,potency estimated from few doses,[2]; [11],401 nM
same,potency estimated from few doses,[2]; [12],420 nM
same,potency estimated from few doses,[2]; [13],553 nM
same,potency estimated from few doses,[2]; [14],462 nM
same,potency estimated from few doses,[2]; [15],388 nM
same,potency estimated from few doses,[2]; [16],511 nM
same,potency estimated from few doses,"[2]; compound concentrations:100 nM and 1000 nM (sheet 'Lestaurtinib' of Supplementary Table 1),run:Lestaurtinib_02606_R3,Plate:MR019",488 nM
same,potency estimated from few doses,[2]; [17],402 nM
same,potency estimated from few doses,"[2]; compound concentrations:100 nM and 1000 nM (sheet 'Lestaurtinib' of Supplementary Table 1),run:Lestaurtinib_02624_R2,Plate:MR020",440 nM
same,potency estimated from few doses,"[2]; compound concentrations:100 nM and 1000 nM (sheet 'Lestaurtinib' of Supplementary Table 1),run:Lestaurtinib_02624_R3,Plate:MR020",215 nM
same,potency estimated from few doses,"[2]; compound concentrations:100 nM and 1000 nM (sheet 'Lestaurtinib' of Supplementary Table 1),run:Lestaurtinib_02741_R1,Plate:MR023",395 nM
same,potency estimated from few doses,[2]; [18],396 nM
same,potency estimated from few doses,"[2]; compound concentrations:100 nM and 1000 nM (sheet 'Lestaurtinib' of Supplementary Table 1),run:Lestaurtinib_02741_R3,Plate:MR023",236 nM
